# Tested on: VDR:RXRa (NR concentration 270 nM, RXRa partner concentration 90 nM)
# Assay: PBM binding z-score (relative to random genomic background probes); higher = stronger binding; sequences stand for … in GC…GCGATTGACAGCGTAGAATGAAGG
# Description: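 Protein-binding microarray (Agilent 4x180K custom design, double-stranded 60-nt probes: 5' GC cap, 34-nt variable region, 24-nt constant primer region; full probe sequence given). Purified or IVT nuclear receptor:RXRα heterodimers (3:1 NR:RXRα, mostly 270:90 nM) or homodimers were incubated for 1 h in PBS with 2% milk and no ligand, then detected with Alexa488 antibodies. Fluorescence from o1-orientation probes (~5 replicates averaged) was converted to z-scores against 500 random hg19 background probes. Variable regions are seed direct-repeat (DR0–DR5) sites, all their single-nucleotide variants and half-site ablations.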
row,Sequence,PBM binding z-score
1,CCTATTAGTTGACCTTAAGGGCAACCGAAGCTCG,3.66
2,ATCTCTAGGTAAAGATAGTTTAGTGAATGCAAAT,0.322
3,TCAGCCAGGTGAAGGTAACTCAGGTACGCAGTCG,0.261
4,CCAGAGAGGTGAAAGGTAACTCAGTCTGGTACGC,1.64
5,CCTACCGGGCCATTCAGAGGTCATTGATCATATG,4.24
6,GATACAGGGTCAAGGCCAGGGTACGCGTATTGAT,4.71
7,GCGACTGGGGCCAAGCAGGTTACCATAAGGTTGG,0.713
8,CCGACTGGGGCAAACGTTACCATACTCAGTACGA,-0.23
9,TCTTGTAGATCACCAGGTTAAGAAAGCTGGCCAA,0.86
10,ACTAGCAGGCCAAGTTTGGGTCACTCGAACAAAG,0.392
11,CTACCAAGGTGAACAAGGTCGGTGATTACTATTC,4.17
12,AATACAGGGTCATCGTAGGCCTGAGTACGCACAG,4.97
13,AGAACGAGGGGACGCTGAGTTGATAGCAGAGTAG,0.464
14,ACAGACAGGTGATAAAGGTAACTCAGGCTATCAT,0.455
15,GGAACGAGGGCATTCGAGTTGAGAGCATGGCGAT,3.07
16,CCTTTCGGGTCACTGACAGGTTATAGCATTTGGA,3.86
17,TAGCCTAGGTCATTCAGGGGCGAGTATAGAAAGC,4.57
18,TAGCCTAGGTCATGCGGGCCCGTATAGTGTCGGC,1.97
19,TAGCCTAGGTCATTCAGGGGCCGGTATAGAAAGC,2.63
20,TCTTGTAGATCTGCAGGTTAAGAAAGCTGGCCAA,0.239

row,Sequence,PBM binding z-score
1,CCAGACAGGTGATAGGTAACTCAGTCTGGTACGC,-0.0769
2,TAGCCTAGGTCATGGGCAAGTATACCACGCGAAC,2.13
3,TCTAGTTGGTCAAAGGTCACAAACTCGAAATGCG,5.17
4,ACCTCTAGGTAAAGTTCAGTGAAAGATCGATAGA,0.835
5,TAGACTAGGTCATGGGCCAGTATACCACGCGAAC,1.76
6,ATCGAAAGGTCGTGAGGTGAGTATTCAGAAAGGC,3.7
7,ACTATTAGTTGAGACGAGGGCCACCGATAGGTTG,-0.293
8,TCTGTTAGTTGATTAGGGCAACCGAAACAGCGGA,0.452
9,CCTAGCAGGCAAATCTGGGTCACTCAAGGCTTGA,0.335
10,ATATGTAGGTTACATCCGGGTCATTGAGGCTATG,5.02
11,ATCGAAAGCTCGAGGTGAGTATAGAGAAAGGGAA,-0.459
12,ATCTCTAGGTAAGACTCAGTTCGGTGAAGAACGC,0.216
13,ATCGCTAGGTAACCAAGTTCAGTGAATGCCGAAC,3.74
14,ATCTCTGGGTAAAGTTCAGTGAAAGATCGATAGA,1.64
15,CAAACTAGGTCAAAAGTCAAAGTCGAGCCAACCA,2.46
16,GCCATTAGTTGAAAGGGCAACCGAATGATTCTCG,0.274
17,GCAGCTAGGTCAGGTTGGTCAGCTAACGGGTACG,0.358
18,CGTCAAAGTTCAGGGTAACGTAACAGAAAGCAGC,2.8
19,CCGATTAGTTGACCATAAGGGCAACCGAAGCTCG,0.252
20,ATACCAAGGTGATCGTGAGGCCGTTGATACTAAC,0.401

# Reference: the supplement of paper PMC6555819
